Screening data deposited in PubChem by Broad Institute.
Hedgehog inh: Hedgehog pathway signaling inhibitors, primary screen, luminescence, Shh-LIGHT2 cells, Gli-luciferase; 2.1% of 22,000 active; Shh-LIGHT2 Gli-luciferase reporter, 30 h; inhibition, % (concentration not given with the values); AID 2313, 2010;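 active means mean inhibition across valid replicates above about 65%, limit read from the data; inconclusive means mean under the limit, yet half or more replicates past it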;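 further: pathway switched on by Shh-conditioned medium diluted 1 in 25 in low serum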
PD-1 reversal: activators reversing PD-1 mediated T-cell inhibition, primary screen, luminescence, primary human CD4 T cells, PD-L1 beads | CellTiter-Glo 96 h | activation, % (concentration not given with the values) | 29,000 tested, under 10 active | AID 2316, 2010; call rule not given here
MITF inh: inhibitors of MITF, primary screen, MITF inhibitor project, cell-based, luminescence. 0.28% of 37,000 active. TRPM1 promoter luciferase, 24 h. inhibition, % (no concentration beside the values); in the data active means inhibition above about 85%; inconclusive means no clear call, values can overlap the other calls; inactive means below about 68%;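 further: human melanocyte line stably carrying TRPM1 promoter luciferase reporter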
Numbers stand for hits; i = inactive; ? = inconclusive; nt = no result shown. Only a selection was taken, and hits are over-represented in it overall.

SMILES | Hedgehog inh | PD-1 reversal | MITF inh
CC(=O)O[C@@H]1C=C[C@@]2(C)C(C[C@@H](OC(C)=O)[C@@]3(C)C4=CC(=O)O[C@@H](c5ccoc5)[C@]4(C)CCC23)C1(C)C (stereo partly drawn) | i | nt | 91
CC(=O)O[C@@H]1CC2C(C)(C)[C@H](O)C[C@H](O)[C@]2(C)C2CC[C@@]3(C)[C@H](c4ccoc4)OC(=O)[C@H]4O[C@]43[C@@]21C (stereo partly drawn) | i | nt | i
C/C=C(/C)C(=O)O[C@@H](C)[C@@](C)(O)C(=O)O[C@H](C)[C@@H](OC(=O)/C(C)=C\C)c1cc(OC)c2c(c1)OCO2 | 89.3 | i | i
Cc1ccc2nc(-c3cccnc3)cc(C(=O)Nc3scc(-c4ccc(C)c(C)c4)c3C(N)=O)c2c1 | nt | nt | i
Cc1noc(C)c1NC(=O)N(C)C[C@@H]1OCCCC[C@@H](C)Oc2ccc(NS(=O)(=O)c3c(C)noc3C)cc2C(=O)N([C@H](C)CO)C[C@@H]1C | i | i | i
CC(=O)OC1/C=C(/C(=O)O)CC/C=C(/C)C(=O)/C=C\C1(C)C (stereo not drawn) | 65 | i | i
O=C(/C=N/O)Nc1cc(C(F)(F)F)cc(C(F)(F)F)c1 | 69.4 | i | i
CC(=O)OC1C(C)OC(OC2C(CO)OC(OC(=O)[C@]34CCC(C)(C)CC3C3=CCC5[C@@]6(C)CC[C@H](OC7OC(CO)C(OC8OC(CO)C(OC9OCC(O)C(O)C9O)C(O)C8O)C(O)C7O)[C@@](C)(CO)C6CC[C@@]5(C)[C@]3(C)CC4)C(OC3OC(C)C(O)C(O)C3O)C2O)C(O)C1O (stereo partly drawn) | i | nt | nt
C[C@@H]1CN([C@@H](C)CO)C(=O)c2cc(NC(=O)c3ccncc3)ccc2O[C@@H]1CN(C)Cc1ccc(C(=O)O)cc1 | i | i | i
COc1ccc(NC(=O)Nc2cccc3c2O[C@H](CN(C)S(=O)(=O)c2ccc(C)cc2)[C@@H](C)CN([C@H](C)CO)C3=O)cc1 | i | i | i
C[S+](O)c1ccc(CSc2nc(-c3ccc(F)cc3)c(-c3ccncc3)[nH]2)cc1 (stereo not drawn) | i | i | i
C[C@@H]1CN([C@@H](C)CO)C(=O)c2cc(NS(=O)(=O)c3ccc(F)cc3)ccc2O[C@@H]1CN(C)Cc1ccc(-c2ccccc2)cc1 | nt | i | i
CCCCN1C(=O)[C@H]2Cc3c([nH]c4ccccc34)[C@H](c3ccc(OC)cc3)N2C1=O | 79.0 | i | i
Cc1ccc(S(=O)(=O)N(C)CC(=O)Nc2cccc(I)c2)cc1 | nt | i | i
Clc1ccc(CO/N=C(\Cn2ccnc2)c2ccc(Cl)cc2Cl)c(Cl)c1 | 104.4 | nt | 92.7
CCCNC(=O)[C@H]1O[C@@H]1C(=O)N[C@H](C(=O)N1CCC[C@H]1C(=O)OC)C(C)CC (stereo partly drawn) | i | i | i
COc1ccc(NC(=O)N(C)C[C@H]2Oc3c(NS(=O)(=O)c4ccc(OC)cc4)cccc3C(=O)N([C@H](C)CO)C[C@H]2C)cc1 | i | i | i
CC(C)NC(=O)Nc1ccc2c(c1)CC(=O)N([C@H](C)CO)C[C@H](C)[C@H](CN(C)Cc1ccccc1)O2 | nt | nt | i
COc1ccc(S(=O)(=O)N(C)C[C@H]2Oc3ccc(NC(=O)CCC(F)(F)F)cc3C(=O)N([C@@H](C)CO)C[C@@H]2C)cc1 | nt | i | i
CCOC(=O)c1c(NC(=O)c2nn(CC)cc2Br)c(C#N)nn1-c1ccccc1 | nt | i | i
O=C(CSc1nc(SCC(=O)c2ccccc2)c2ccccc2n1)c1ccccc1 | 76 | i | i
CC1(C)CC[C@]2(C(=O)O[C@@H]3O[C@H](CO)[C@@H](O)[C@H](O)[C@H]3O)CC[C@]3(C)C(=CCC4[C@@]5(C)CC[C@H](OC6O[C@H](CO)[C@@H](O)[C@H](O[C@@H]7O[C@H](CO)[C@@H](O)[C@H](O)[C@H]7O)[C@H]6O)C(C)(C)C5CC[C@]43C)[C@@H]2C1 (stereo partly drawn) | i | nt | nt
Cc1oc2c(c1C(=O)NC1CCCC1)C(=O)c1ccccc1C2=O | i | i | i
CNC(=O)CSCc1ccc(Br)cc1 | i | i | i
CC1CC[C@]2(C(=O)OC3OC(COC4OC(CO)C(O)C(O)C4O)C(O)C(O)C3O)CC[C@]3(C(=O)O)C(=CCC4[C@@]5(C)CC[C@H](OC6OC(C)C(O)C(O)C6O)C(C)(C)C5CC[C@]43C)C2C1C (stereo partly drawn) | i | i | i
SMILES | Hedgehog inh | PD-1 reversal | MITF inh
C[C@@H]1O[C@@H](O[C@H]2[C@H](O[C@H]3CC[C@@]4(C)C(CC[C@]5(C)C4CC=C4C6CC(C)(C)CC[C@]6(C(=O)O)CC[C@]45C)[C@]3(C)CO)OC[C@H](O)[C@@H]2O)[C@H](O)[C@H](O)[C@H]1O (stereo partly drawn) | 73.7 | i | i
COC(=O)c1c(NC(=O)CN2C(=O)c3ccccc3C2=O)sc2c1CCC(C(C)(C)C)C2 (stereo not drawn) | nt | nt | i
C[C@@H]1CN([C@H](C)CO)C(=O)c2cc(NC(=O)C3CC3)ccc2O[C@H]1CN(C)S(C)(=O)=O | i | i | i
C[C@@H]1CN([C@H](C)CO)C(=O)Cc2cc(NS(C)(=O)=O)ccc2O[C@@H]1CN(C)C(=O)Nc1cccc2ccccc12 | i | i | i
O/N=C(\Cn1cncn1)c1ccc(Cl)cc1Cl | i | i | i
OCCOCCN1CCN(C(c2ccccc2)c2ccc(Cl)cc2)CC1 (stereo not drawn) | i | i | i
CC(C)NC(=O)N(C)C[C@H]1Oc2c(NS(=O)(=O)c3ccccc3)cccc2C(=O)N([C@H](C)CO)C[C@H]1C | i | i | i
CC(C)(CCO[C@@H]1O[C@H](CO[C@@H]2OC[C@@H](O)[C@H](O)[C@H]2O)[C@@H](O)[C@H](O)[C@H]1O)C[C@@H]1C(C(=O)O)=CC[C@]2(C(=O)O)C1=CCC1[C@@]3(C)CC[C@H](O[C@@H]4O[C@H](CO[C@@H]5O[C@H](CO)[C@@H](O)[C@H](O)[C@H]5O)[C@@H](O)[C@H](O)[C@H]4O)C(C)(C)C3CC[C@]12C (stereo partly drawn) | 106.4 | nt | nt
O=C1c2c(O)ccc(O)c2C(=O)c2c(NCCNCCO)ccc(NCCNCCO)c21 | i | nt | 95.9
